# High-throughput results: PubChem BioAssay, several laboratories
# The list is not random: actives were taken first. Their share in the collection is about 32%.
# CYP2C9 inhib: blocks human cytochrome P450 2C9; inhibition, % at 5 µM; P11712; actives 20% (n = 96,000); CYP2C9 Supersomes, luciferin-H conversion, luminescence;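 active means blocking of liver enzyme CYP2C9 beyond about 50% at 5 µM, limit read from the data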
# Target sequence (P11712 whole entry, looked up): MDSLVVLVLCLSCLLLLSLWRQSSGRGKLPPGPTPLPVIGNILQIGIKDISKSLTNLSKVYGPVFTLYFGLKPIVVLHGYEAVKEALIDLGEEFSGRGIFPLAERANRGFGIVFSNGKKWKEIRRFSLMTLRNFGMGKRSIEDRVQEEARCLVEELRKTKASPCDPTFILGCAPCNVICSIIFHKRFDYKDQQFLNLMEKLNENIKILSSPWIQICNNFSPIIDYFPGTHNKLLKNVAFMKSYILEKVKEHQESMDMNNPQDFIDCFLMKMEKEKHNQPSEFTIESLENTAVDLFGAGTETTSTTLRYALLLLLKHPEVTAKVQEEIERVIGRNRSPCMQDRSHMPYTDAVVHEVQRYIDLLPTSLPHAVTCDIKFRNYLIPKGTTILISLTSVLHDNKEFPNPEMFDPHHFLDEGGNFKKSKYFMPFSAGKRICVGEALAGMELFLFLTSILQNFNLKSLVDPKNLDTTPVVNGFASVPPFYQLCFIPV
# CYP2C19 inhib: human CYP2C19 inhibition. P33261. CYP2C19 Supersomes, luciferin-H EGE luminescence, 30 min. inhibition, % at 5 µM. actives 21% (n = 96,000). AID 778;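 active means CYP2C19 inhibition above a set limit at 5 µM in the primary screen, cut at about 50% in these data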;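 further: plate controls were negative control wells for no effect and 2.5 mM tranylcypromine positive control for full effect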
# PostGolgi yeast: growth inhibition of a yeast mutant, post-Golgi transport screen. post-Golgi transport phenotypic cell assay. inhibition, % at 10 µM. actives 0.9% (n = 98,000);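 further: yeast cells grown in 1536-well plates; yeast grown about 18 h at 30C before absorbance read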
# CYP2C9 act: increases human cytochrome P450 2C9 activity | P11712 | recombinant CYP2C9, luciferin-H conversion, luminescence; active compounds read high; factor 1 = untreated enzyme, 0 = blocked | activation factor at 5 µM | actives 1.4% (n = 96,000);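 active means activation factor of 2 or more for CYP2C9 at a 5 µM dose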;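 further: 0 = sulfaphenazole-blocked wells and 1 = vehicle-only wells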
# CYP2C19 activ: increases human CYP2C19 enzyme activity. 96,000 tested, under 10 active. AID 1025. activation factor at 5 µM. recombinant CYP2C19, luciferin-H EGE luminescence; active compounds read high; 0 = fully inhibited enzyme, 1 = untreated enzyme. P33261;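 active means activation factor of at least 2 at 5 µM in the primary screen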;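 further: 0 = wells with 2.5 mM tranylcypromine and 1 = vehicle-only wells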
# PostGolgi ctrl: growth of the yeast control strain, post-Golgi counter-screen; efflux-deficient yeast background strain, growth absorbance A615, 16 h; inhibition, % at 10 µM; actives 5% (n = 98,000); AID 738
# An asterisk follows results filed as active; / = no result shown. Unless noted, no stated cut-off is given here; in the data, active means inhibition above about 30%; inactive means the rest.
SMILES,CYP2C9 inhib,CYP2C19 inhib,PostGolgi yeast,CYP2C9 act,CYP2C19 activ,PostGolgi ctrl
COc1ccc(OCC(O)COc2ccc(OC)cc2)cc1,49.8,88.8*,8.2,0.5,0.1,-10.1
Cc1cccc2cc(CN(CC3CCCO3)C(=O)NC3CCCCC3)c(=O)[nH]c12 (centres undefined),16.7,7.5,11.0,0.8,0.9,11.6
Cc1ccc(NC(=O)c2c(-c3c(F)cccc3Cl)noc2C)cc1F,92.0*,83.4*,5.3,0.1,0.2,8.7
O=C(c1cc2ccccn2n1)N1CCCC1,0.7,-6.4,-3.7,1,1.1,8.5
CC(C)(C)NC(=O)CSc1nnc(Cc2ccc3c(c2)OCO3)n1C1CCCCC1,9.8,9.3,1.2,0.9,0.9,3.3
O=C(CSc1nnnn1C1CCCCC1)NCc1ccc2c(c1)OCO2,91.8*,91.8*,-1.5,0.1,0.1,4.5
CCOC(=O)CN1C(=O)c2ccccc2C1=O,-18.0,-18.2,-0.2,1.2,1.2,-2.9
C[C@H](Nc1ncnc2sc3c(c12)CCC3)C(=O)O,5.1,-1.4,3.4,0.9,1,18.8
Cn1c(SCC(=O)Nc2nccs2)nnc1-c1ccncc1,31.6,40.5,-1.0,0.7,0.6,-0.1
CCC(=O)NC(=S)Nc1cccc(NC(=O)c2ccccc2Cl)c1,-1.6,17.3,7.0,1,0.8,4.2
COc1ccc(-n2ccnc2SCC(=O)NCc2ccc3c(c2)OCO3)cc1,94.0*,99.7*,-2.6,0.1,0,-3.9
O=C(c1cc(-c2cccs2)on1)N1CCCc2ccccc21,25.8,93.4*,5.1,0.7,0.1,29.4
Cc1ccc(S(=O)(=O)NC(CC(=O)O)c2ccco2)cc1 (centres undefined),-5.9,29.0,-1.1,1.1,0.7,5.0
O=C(O/N=C1/CCSc2ccccc21)c1ccccc1,10.3,18.1,-0.6,0.9,0.8,6.1
CC1CCCCN1S(=O)(=O)c1ccc2c(c1)CCN2C(=O)CCC(=O)O (centres undefined),2.4,10.2,3.0,1,0.9,5.9
Cc1cccc(NC(=O)CSc2nc3ccccc3c3nc(CCc4c(C)n[nH]c4C)nn23)c1,87.5*,65.8*,0.5,0.1,0.3,17.1
CN(C)C(=O)c1ccc(COc2ccccc2Br)o1,26.4,83.0*,-5.7,0.7,0.2,-4.8
COCCNC(=O)CSc1nc2ccc(N3CCOCC3)cc2c(=O)n1Cc1ccc(OC)cc1,83.9*,48.6,0.8,0.2,0.5,11.3
Cc1ccc2cc(C(c3nnnn3C3CCCC3)N(Cc3ccccc3)Cc3ccco3)c(=O)[nH]c2c1 (centres undefined),34.6,24.4,-7.9,0.7,0.8,4.6
CCOC(=O)c1ccc(Nc2cc(C)nc(-c3ccccc3O)n2)cc1,56.9*,35.8,-0.6,0.4,0.6,16.6
C=CCNC(=O)c1sc(=S)n(-c2ccc(C(=O)OCC)cc2)c1N,56.2*,16.4,-2.8,0.4,0.8,-4.9
CCC1CCCCN1C(=O)CSc1nnc(-c2ccc(Cl)cc2)o1 (centres undefined),32.8,82.5*,-19.7,0.7,0.2,8.0
Cc1[nH]c(=O)c(C#N)c(C)c1Br,-11.5,-5.0,-9.7,1.1,1.1,7.3
Cc1ccc(S(=O)(=O)Cc2ccc(C(=O)NCc3cccs3)o2)cc1,72.2*,29.0,0.3,0.3,0.7,5.3
COc1ccc(OCC(O)CNc2ccc(Br)cc2)cc1 (centres undefined),89.6*,96.7*,6.0,0.1,0,18.2
SMILES,CYP2C9 inhib,CYP2C19 inhib,PostGolgi yeast,CYP2C9 act,CYP2C19 activ,PostGolgi ctrl
O=C(C1CC1)N1CCc2cc(Br)cc(S(=O)(=O)NCc3ccc4c(c3)OCO4)c21,13.8,66.8*,-2.3,0.9,0.3,-0.7
CN(NC(=O)c1ccc(Cl)cc1)c1nc(-c2ccccc2)nnc1C(F)(F)F,14.2,26.3,2.3,0.9,0.7,18.8
Cc1cccc(NC(=S)N2CCC(C(=O)c3ccc(F)cc3)CC2)c1C,-4.2,35.3,-2.0,1,0.6,20.6
COc1ccc(C2CC(c3ccc(Cl)cc3Cl)Nc3nc(N)nn32)cc1 (centres undefined),36.9,44.1,-0.4,0.6,0.6,-1.8
COc1ccc(N2CCN(C(CNC(=O)C3CCCCC3)c3cccnc3)CC2)cc1 (centres undefined),15.1,14.6,3.2,0.8,0.9,35.0*
O=C(Nc1cccc(C(=O)N2CCCC2)c1)c1ccccc1Cl,-5.0,-14.2,-0.6,1.1,1.1,-2.9
